Among the data in PubChem BioAssay (NCI) are growth values, retold here.

Compounds without any hit were thinned out: in the full panel of roughly 83,000, 20% have a hit.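 Each cell line was grown in a 96-well plate and treated with one concentration of compound for 48 hours. Values below 10 were considered active.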 Values without a mark were called inactive. Activity calls are given as the source filed them.

This assay concerns OVCAR-4 ovarian. In words: NCI-60 one-dose screen, 48 h (100 = growth as untreated, 0 = no growth, -100 = all killed). The settings on record: 10 µM unless noted. The procedure: Growth inhibition of the OVCAR-4 human tumor cell line is measured as a screen for anti-cancer activity. Cells are grown in 96 well plates and exposed to the test compound for 48 hours. Compounds are tested at a single concentration, which is 10^-5 M for most compounds. The reported endpoint is percent growth (GI% or GIPRCNT), where numbers from 0 - 100% represent growth inhibition, and numbers from -100% - 0 represent cell death. For example, a value of 40 represents 60% growth inhibition. A value of 0 means no net growth occurred over the course of the experiment. A value of -40 indicates 40% of cells at the beginning of the experiment died by the end of the experiment. A value of -100 means all cells are dead at the end of the experiment.
NCI-60 Human Tumor Cell Lines Screen was performed using the standard one-dose NCI protocol, which is described in more detail at https://dtp.cancer.gov/discovery_development/nci-60/default.htm.
Compounds with GIPRCNT values below 10 were considered active. Activity score was based on GIPRCNT using the following formula: […]
Score is 0 for GIPRCNT values of 100 or above, 50 for GIPRCNT values of 0, and 100 for GIPRCNT values of -100.
`CN(C)c1nc(NCCNS(=O)(=O)c2ccc(C3=Nc4c(N)nc(N)nc4NC(c4ccc(C(F)(F)F)cc4)C3)cc2)nc(Nc2ccc(F)cc2)n1` (stereo not given): the growth was 31.3%.

As for `C=C1CC[C@@H]2[C@]3(C)COC(c4cn[nH]c4-c4ccccc4)O[C@@H]3CC[C@@]2(C)[C@@H]1C/C=C1/C(=O)OCC1O` (stereo not given in full), the growth is 11.5%. To `Cn1cc(-c2cc3nc(-c4cn(C)c5ncccc45)cc(N)n3n2)c2ccccc21` belongs 3.01% (active); to `Brc1ccc(N/N=C/c2c[nH]c3ccc(Br)cc23)nc1`, 19.6%.

Regarding `COc1ccc2[nH]c(O)c(N=NC(=O)Cn3c(-c4ccccc4)nc4cc(C)ccc43)c2c1`, the growth was 45.3%. The same measure for `COc1ccc2[nH]cc(-c3cc(N)n4nc(-c5cn(C)c6ccccc56)cc4n3)c2c1`: -58.3% (active); for `Cc1cc2nc3c4ccccc4n(CCCN(C)C)c3nc2cc1C`: -23.4% (active).

As for `N#Cc1ccc(/C=N/NC(=O)c2[nH]c3ccc(Br)cc3c2-c2ccccc2)o1`, the growth was 35%. To `N#Cc1c(-c2ccc(Br)cc2)nc2n[nH]c(-c3ccc(Br)cc3)c2c1-c1ccc(F)cc1` belongs 96.4%; to `COc1ccc(C(=O)/C=C/c2ccc3ccccc3c2)cc1S(N)(=O)=O`, 32.5%. As for `O=C(N/N=C/c1ccc(-c2ccc(O)cc2)o1)c1[nH]c2ccc(Br)cc2c1-c1ccccc1`, the growth was 24.4%. Turning to `Nc1nc(-c2ccccc2)c(N=Nc2ccc(Cl)cc2[N+](=O)[O-])s1`, the growth was 97.2%. For `COC(=O)C[C@](O)(CCCC(C)(C)O)C(=O)O[C@H]1C(OC)=C[C@@]23CCCN2CCc2cc4c(cc2[C@@H]13)OCO4`, the growth was -13.9% (active). With `CC12CC[C@@H]3[C@]4(C)COC(c5cn[nH]c5-c5cccc(Br)c5)O[C@@H]4CC[C@@]3(C)[C@@H]1CC(C1=CCOC1=O)O2` (stereo not given in full), the growth is 25.4%.

In the case of `COc1ccc(NC(=O)Cn2c(/C=C/c3cccc([N+](=O)[O-])c3)nc3ccccc3c2=O)cc1`, the growth was 44.7%.

`CC1(C)CC[C@]2(C(=O)O)CC[C@]3(C)C(=CCC4[C@@]5(C)C[C@@H](O)[C@@H]6OC(c7ccco7)OC[C@@]6(C)C5CC[C@]43C)C2C1` (stereo not given in full): the growth was 47.9%. To `COc1ccc2c(c1)c(-c1cc3nc(-c4cn(C)c5ncc(Br)cc45)cc(N)n3n1)cn2C` belongs 17.3%; to `Cc1ccc2c(N)c(C(=O)Nc3ccc(OC(F)(F)F)cc3)sc2n1`, 52.1%; to `O=C(N=Nc1c(O)[nH]c2ccc(Cl)cc12)c1ccc2nc(-c3ccccc3)[nH]c2c1`, 38.2%.

Consider `COc1ccc(C2=NN(C(C)=O)C(c3ccc(OCc4ccc(Cl)cc4)c(OC)c3)C2)cc1OC` (stereo not given), for which the growth was 29.4%. Consider `Cc1ccc([C@H]2C(C(=O)c3ccc(Cl)cc3)C3(N[C@@H]2c2ccccc2)C(=O)Nc2ccccc23)cc1` (stereo not given in full), for which the growth is 49.4%. The same measure for `Cc1cc2nc3c4ccccc4n(CCNCCN(C)C)c3nc2cc1C`: 33%. To `Cn1cc(-c2cc3nc(-c4c[nH]c5ccc(Br)cc45)cc(N)n3n2)c2ccccc21` belongs -57% (active). Consider `CN(C)c1nc(NCCNS(=O)(=O)c2ccc(C3=Nc4c(N)nc(N)nc4NC(c4ccc(F)cc4)C3)cc2)nc(Nc2ccc(F)cc2)n1` (stereo not given), for which the growth is 40.8%. In the case of `O=C(COc1ccc(NC(=O)Nc2ccc(Cl)c(Cl)c2)cc1)N=Nc1c(O)[nH]c2ccc(Br)cc12`, the growth is -27% (active). The same measure for `CCCCCCCCOc1cccc(S(=O)(=O)Nc2ccc(C)cc2C(=O)O)c1`: 90.1%. Take `O=C(NN1C(=O)/C(=C/C=C/c2ccc([N+](=O)[O-])o2)SC1=S)c1ccc(Cl)cc1`: the growth is -98.9% (active). With `CN(C)c1nc(NCCNS(=O)(=O)c2ccc(C(=O)/C=C/c3ccc(C(F)(F)F)cc3)cc2)nc(Nc2ccc(F)cc2)n1`, the growth was 11.6%.

In the case of `CSc1ccc(NC(=O)c2ccc3nnn(/C(C#N)=C/c4ccccn4)c3c2)cc1`, the growth is -97.4% (active). As for `O=C(NNc1nc2cc(F)ccc2n2c(CN3CCCCC3)ccc12)c1cnccn1`, the growth was -45.5% (active). The same measure for `CCOC(=O)/C=C/c1cccc2c1C(=O)NC(C)(c1cc3cc(Br)ccc3oc1=O)N2` (stereo not given): 40.2%. The same measure for `CCN(CC)c1ccnc(CNCCSC(c2ccccc2)(c2ccccc2)c2ccc(C)cc2)c1`: -21% (active). On to `COc1ccc(C(=O)/C=C/c2c(F)cccc2Cl)cc1S(N)(=O)=O`, for which the growth is 42.9%. For `CC(=O)Oc1ccccc1C(=O)[Se]C(=NC1CCCCC1)NC1CCCCC1`, the growth is -85.9% (active). Take `COc1ccc(NC(=O)[C@H](CO)NC(=O)OC(C)(C)C)cc1C(=O)Nc1cccc(C2CC(=O)c3c(cc(OC)c(OC)c3OC)O2)c1` (stereo not given in full): the growth is 57.7%.

Take `N#Cc1c(-c2ccc(Cl)cc2)nc2n[nH]c(-c3ccc(Cl)cc3)c2c1-c1cccs1`: the growth was 42.3%. Turning to `Nc1nc(-c2ccccc2)c(N=Nc2ccc([N+](=O)[O-])cc2Cl)s1`, the growth is 80.4%. As to `O=C1Nc2cc(Cl)ccc2/C1=C/c1cccc(OCc2ccccn2)c1`, the growth is 49.1%. With `O=c1[nH]c(=O)c2c(-c3cc4ccccc4oc3=O)ccnc2[nH]1`, the growth is 88.3%. To `CC(C)C(C(=O)O)n1c(O)c(/C=C2/C=c3cc4c(cc3=NC2=O)OCO4)sc1=S` (stereo not given) belongs 108%.
